Pf growth 48h: Primary qHTS for delayed death inhibitors of the malarial parasite plastid, 48 hour incubation; Potency, µM (doses to about 28.7 µM), usual class: inhibitors; P. falciparum luciferase growth in erythrocytes, 48 h; 5.9% of 310,000 active
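A one-generation exposure of luciferase-tagged malaria parasites in RPMI 1640/Albumax erythrocyte culture, 37 C and 5% CO2. Inhibition is inferred from decreased luminescence after adding detection reagent.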
Giardia FBPA inh: qHTS Assay for Inhibitors of Fructose-1,6-bisphosphate Aldolase from Giardia Lamblia; AID 2451, 2010; 0.71% of 290,000 active; purified Giardia FBPA; Potency, µM (doses to about 59.6 µM), usual class: inhibitors; note: nearly all actives have a fitted effect of over 55% in size
Target sequence (A8B2U2 whole entry, looked up): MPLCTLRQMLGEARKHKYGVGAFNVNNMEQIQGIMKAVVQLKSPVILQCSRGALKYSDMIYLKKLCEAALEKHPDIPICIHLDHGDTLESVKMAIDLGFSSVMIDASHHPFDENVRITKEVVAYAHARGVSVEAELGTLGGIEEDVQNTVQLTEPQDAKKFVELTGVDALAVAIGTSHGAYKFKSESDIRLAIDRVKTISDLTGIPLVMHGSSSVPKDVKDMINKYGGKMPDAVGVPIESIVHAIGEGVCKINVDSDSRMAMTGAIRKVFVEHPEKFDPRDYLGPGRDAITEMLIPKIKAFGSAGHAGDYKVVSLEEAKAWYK
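Giardia FBPA (40 nM reagent) was preincubated 10 min at RT with compound (up to 57.5 uM final), then substrate plus GAPDH/TPI/NAD/arsenate coupling system with diaphorase/resazurin was added; resorufin fluorescence (525/598 nm) was read after 20 min.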
HCMV antiviral: qHTS Assay for inhibitors of the human cytomegalovirus (HCMV) | AID 1259415, 2018 | HFF cells, HCMV-luciferase reporter, 72 h; hits give low values | 4.5% of 410,000 active | activity change, negative = inhibition, % at 57.5 µM; in the data active = activity change below about -60%; inconclusive = no clear call, values can overlap the other calls; inactive = above about -39%
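Steps: HFFs plated, 16 h 37C; compounds added; HCMV-luciferase added to MOI 1 PFU/cell; 72 h 37C; OneGlo reagent, 5 min room temperature; luminescence read, normalized to controls.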
Sm TGR inh: qHTS Assay for the Inhibitors of Schistosoma Mansoni Peroxiredoxins | Schistosoma mansoni thioredoxin glutathione reductase (TGR), Q962Y6 | AID 485364, 2010 | Potency, µM (highest dose often 114 µM), usual class: inhibitors | purified TGR, DTNB reduction, TNB absorbance 405 nm | 3% of 360,000 active; note: nearly all actives have a fitted effect of over 60% in size
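Kinetic colorimetric format: TGR-catalysed, NADPH-driven DTNB reduction monitored via TNB absorbance. Enzyme dispensed at 20 nM; compound exposure 15 min at room temperature before reaction start.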
Pf growth 96h: Primary qHTS for delayed death inhibitors of the malarial parasite plastid, 96 hour incubation | P. falciparum luciferase reporter growth, 96 h | Potency, µM (top dose mostly 28.7 µM), hits mostly inhibitors | 6.9% of 320,000 active | AID 504834, 2011
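P. falciparum expressing integrated firefly luciferase, in erythrocytes at 2% hematocrit, 0.05% parasitemia, incubated with compounds 96 h at 37 C, 5% CO2. Growth inhibition read as loss of luminescence; two-generation exposure targets delayed-death apicoplast inhibitors.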
Numbers stand for hits; . = inactive; ? = inconclusive; / = not tested or not shown; + = active, no number; [ ] = remark or other dose. Hits are enriched below; roughly 14% of the tested compounds scored in any of these assays. Unless noted, calls come from the whole dose curve; as a rule, active = well fitted curve in the direction sought with a large enough effect; inconclusive = small, poorly fitted or top-dose-only effect, or another doubt; inactive = no such curve, though single readings can be large; an effect the other way counts as inactive or inconclusive.

SMILES	Pf growth 48h	Giardia FBPA inh	HCMV antiviral	Sm TGR inh	Pf growth 96h
COc1ccc(/C(N)=N/OC(=O)/C=C/c2ccccc2)cc1	?	.	.	.	.
COc1ccc(N2CCN(S(=O)(=O)CCNC(=O)/C=C/c3ccc4c(c3)OCO4)CC2)cc1	.	/	.	.	?
CCOc1cc(/C=N/Nc2nc(C)cc(=O)[nH]2)ccc1O	?	.	.	.	.
COc1ccc(-c2noc(N(c3ccc(F)c(Cl)c3)c3nc(-c4ccc(OC)c(OC)c4)no3)n2)cc1OC	/	/	.	.	/
CCCC[C@@H]1C[C@H]1[C@@H](NP(=O)(c1ccccc1)c1ccccc1)c1ccccc1OC	/	.	/	/	/
Cn1c(=O)c(=O)n(C)c2cc(N3CCCCC3)c(NS(=O)(=O)c3ccc([N+](=O)[O-])cc3)cc21	.	/	+	?	.
COc1ccccc1C1CC(c2ccco2)=NN1S(C)(=O)=O (centres undefined)	.	.	.	?	.
O=C(Nc1ccc(Cl)cc1)Nc1ccc(N2CCCC2)c(S(=O)(=O)Nc2ccccc2Cl)c1	?	.	-99.4	.	?
CN(C)S(=O)(=O)c1cccc(NC(=O)CN2C(=O)C3C4C=CC(C4)C3C2=O)c1 (centres undefined)	.	.	.	.	.
CCCCNc1c(-c2ccc(Sc3ccc(OC)cc3)cc2)nc2cc(C)ccn12	/	/	.	/	/
CCC(NC(=O)Nc1ccc(O)cc1)(C(F)(F)F)C(F)(F)F	?	?	-70	.	/
NS(=O)(=O)c1ccc(CCNc2ccn3nc(-c4ccc(OCCN5CCOCC5)cc4)cc3n2)cc1	/	/	-100	/	/
Cc1ccc(CS(=O)(=O)CCC(=O)N2CCC3(CC2)OCCO3)cc1	.	.	.	.	.
FC(F)Oc1ccc(NC(=S)NNc2ccnc3cc(Cl)ccc23)cc1	8.3µM	.	-88	.	?
CC(C)Sc1nc(N2CCOCC2)c2c3c(sc2n1)COC(C)(C)C3	?	.	.	.	?
COCC(=O)Oc1c(Sc2ccccc2[N+](=O)[O-])c(C)nn1C(C)(C)C	?	.	-101	?	?
O=C(Cn1ncc2c([nH]c3ccccc32)c1=O)NCc1cccc(Cl)c1	/	/	.	.	/
CN1CCC(N(C)C(=O)/C(C#N)=C\c2ccc(OC(F)F)cc2)CC1	/	/	.	/	/
Nn1c(SCC(=O)NC2CCCC2)nnc1C(F)(F)F	/	/	.	/	/
Cn1c(N)c(C#N)c2c(c1=S)CSC(C)(C)C2	.	?	.	13µM	.
COc1ccc(CC(=O)Nc2ccc(C#N)c(Cl)c2)cc1S(=O)(=O)N1CCOCC1	.	/	.	13µM	?
CCOc1ccccc1NC(=O)C(OC(=O)c1cc(C)oc1C)c1ccccc1 (centres undefined)	13.1µM	.	?	.	?
O=C(CN(C(=O)CCC(=O)Nc1nccs1)c1cccc(F)c1)NCCc1ccccc1	.	.	-88.3	.	.
Cc1cc(NC(=O)c2ccccc2C)ccc1NC(=O)c1ccccc1Cl	.	.	.	.	.
COc1ccc(COCC(O)CN(Cc2ccco2)Cc2ccccc2O)cc1 (centres undefined)	8.28µM	.	.	.	4.65µM
SMILES	Pf growth 48h	Giardia FBPA inh	HCMV antiviral	Sm TGR inh	Pf growth 96h
COc1cc(/C=N/Nc2ccc(Cl)nn2)cc(OC)c1O	.	.	.	.	?
COc1ccc(CNc2nc(-c3cccnc3)nc3ccccc23)c(OC)c1	/	.	/	/	/
O=C(COc1ccc(S(=O)(=O)N2CCc3ccccc32)cc1Cl)NCc1ccccn1	?	.	.	.	/
COc1ccc2c(c1)C(C)=CC(C)(C)N2S(=O)(=O)c1ccc(NC(C)=O)cc1	?	.	-90	.	.
Cc1nc(NCCCn2ccnc2)c2ccccc2n1	/	.	.	.[11.4 µM]	.
Cc1ccc(C2(C(F)(F)F)NC(=O)N3C(=C2C#N)Nc2ccccc23)cc1 (centres undefined)	.	.	.	.	/
CCOC(=O)/C(C#N)=C1/C(=O)N(Cc2ccccc2)c2ccccc21	.	9.98µM	.	.	.
CC(C)(C)c1ccc(/C=C/C(=O)N2CCc3ccccc3C2)cc1	0.928µM	.	.	.	0.738µM
COc1ccc(S(=O)(=O)N2CCOC23CCN(S(=O)(=O)c2ccccc2)CC3)cc1	?	/	.	.	.
Cc1cccc(NC(c2cccc(Cl)c2)c2ccc3cccnc3c2O)n1 (centres undefined)	/	/	-97.8	4.47µM	/
Cc1cc(N=Cc2c(O)n(-c3cccc(C(F)(F)F)c3)c(=O)c3ccccc23)no1	?	.	.	.	?
COc1ccc(C2(O)CC3CCC(C2)N3c2cc(C)nc(-c3ccccc3)n2)cc1 (centres undefined)	11.7µM	.	.	.	/
c1csc(CNc2ncncc2-c2ccoc2)c1	/	.	/	/	/
O=C(N=Nc1c(O)n(Cc2ccccc2)c2ccccc12)c1cc2ccccc2cc1O	?	?	.	.	.
COc1ccc(NC(=O)C2CCN(C(=O)N3CCOc4ccccc43)CC2)cc1	/	/	.	.	/
Cc1cccc(N2CCN(C(=O)C3CCC(=O)N(Cc4ccccc4F)C3)CC2)c1C (centres undefined)	9.3µM	.	?	.	10µM
Cc1[nH]c2ccccc2c(=O)c1CN1CCCCC1	.	.	.	.	.
COc1cccc(OC)c1C(=O)NCCOc1cc(C)cc(C)c1	.	.	.	.	.
CCN(CC)c1ccc(NC(=O)CN2C(=O)CC(C)(C)S(=O)(=O)c3ccccc32)c(C)c1	?	?	.	.	8.28µM
NNC(=O)c1[nH]c2ccc(Cl)cc2c1-c1ccccc1	?	.	-97	.	?
CC1(C(=O)Nc2cccc(Oc3ccccc3)c2)Cc2c(-c3ccc4c(c3)OCO4)ccnc2O1 (centres undefined)	/	/	-67.1	/	/
CC(=O)OCCCNc1cc(SCc2ccco2)c2nonc2c1[N+](=O)[O-]	.	.	.	7.1µM	2.3µM
CC(=O)c1ccc(N2CCN(C(=S)Nc3ccc(Oc4ccccc4)cc3)CC2)cc1	.	.	-63	.	?
CCOc1cc(C2C(C(=O)Nc3ccccc3)=C(C)Nc3ncnn32)cc(Br)c1O (centres undefined)	/	/	.	45µM	/
COc1cccc([C@@H]2Oc3ccc(OC)cc3C(=O)[C@H]2O)c1	.	.	/	.	3.7µM
CCCc1cc(N2CCCC(C(=O)Nc3ccc(OC)cc3OC)C2)n2ncnc2n1 (centres undefined)	?	.	?	.	.
O=C(COc1coc(CN2CCc3ccccc3C2)cc1=O)Nc1cccc([N+](=O)[O-])c1	12µM	/	.	.	?
CC(=O)OCCn1c(C)[n+](CCOC(C)=O)c2cc(Cl)c(Cl)cc21	?	.	?	.	?
C=C(C)CN(CC)C(=O)CC1C(=O)NCCN1CC(C)(C)C (centres undefined)	.	.	.	39.8µM	.
COc1ccc(-n2nc(C(=O)NCC(=O)Nc3cc(C)ccc3OC)c3ccccc3c2=O)c(OC)c1	11.7µM	.	.	.	?

Source: PubChem (National Center for Advancing Translational Sciences (NCATS))
